Assay outcomes as filed in PubChem.
CHX counter – Cycloheximide Counterscreen for Small Molecule Inhibitors of Shiga Toxin. cell reporter, cycloheximide protein synthesis inhibition counterscreen. max response, %. hit rate 12% among 300,000; in the data active = max response mostly above about 13%, no sharp cut-off; inactive = mostly below about 14%; note: read at 38.3 µM for the half of the compounds with a filed dose
Pf growth 48h – Primary qHTS for delayed death inhibitors of the malarial parasite plastid, 48 hour incubation. P. falciparum luciferase growth in erythrocytes, 48 h. Potency, µM (series often up to 28.7 µM), actives largely listed as inhibitors. hit rate 5.9% among 310,000
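In quantitative HTS format, infected erythrocytes bearing luciferase-reporter parasites were treated for a single generation at 37 C. Luminescence after adding detection reagent served as the growth measure.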
Shiga toxin inh – A qHTS for Small Molecule Inhibitors of Shiga Toxin | hit rate 9.2% among 290,000 | AID 2315, 2010 | Vero cells, Shiga toxin protein synthesis inhibition reporter | inhibition, % at 38.7 µM; in the data active = inhibition mostly above about 28%, no sharp cut-off; inactive = mostly below about 43%
Giardia FBPA inh – qHTS Assay for Inhibitors of Fructose-1,6-bisphosphate Aldolase from Giardia Lamblia; Potency, µM (highest dose often 59.6 µM), usual class: inhibitors; A8B2U2; purified Giardia FBPA; hit rate 0.71% among 290,000; note: nearly all actives have a fitted effect of over 55% in size
Target sequence (A8B2U2 whole entry, looked up): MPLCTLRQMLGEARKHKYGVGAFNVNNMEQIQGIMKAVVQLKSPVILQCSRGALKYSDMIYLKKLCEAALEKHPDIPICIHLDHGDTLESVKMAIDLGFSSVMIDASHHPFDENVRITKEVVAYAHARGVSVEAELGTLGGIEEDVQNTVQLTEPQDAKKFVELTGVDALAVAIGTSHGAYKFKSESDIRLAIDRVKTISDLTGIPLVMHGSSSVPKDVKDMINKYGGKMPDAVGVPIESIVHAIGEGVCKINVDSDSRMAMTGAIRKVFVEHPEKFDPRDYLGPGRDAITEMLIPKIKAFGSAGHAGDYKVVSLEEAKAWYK
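40 nM FBPA preincubated 10 min at RT with compound (up to 57.5 uM final), then substrate plus GAPDH/TPI/NAD/arsenate coupling and diaphorase/resazurin added. Fluorescence read after 20 min at RT, 525/598 nm.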
Pf growth 96h – Primary qHTS for delayed death inhibitors of the malarial parasite plastid, 96 hour incubation; hit rate 6.9% among 320,000; AID 504834, 2011; Potency, µM (titrated, usually from 28.7 µM), most hits filed as inhibitors; P. falciparum luciferase reporter growth, 96 h
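P. falciparum expressing integrated firefly luciferase, in erythrocytes at 2% hematocrit, 0.05% parasitemia, incubated with compounds 96 h at 37 C, 5% CO2. Growth inhibition read as loss of luminescence; two-generation exposure targets delayed-death apicoplast inhibitors.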
NS1 function inh – qHTS Assay for Inhibitors of Influenza NS1 Protein Function; Potency, µM (highest dose often 46.1 µM); hit rate 0.4% among 270,000; calls by dose curve; note: actives are rising curves; nearly all actives have a fitted effect of over 50% in size
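In this qHTS, NS1 from influenza A is expressed in budding yeast, where it slows growth. Cells are switched from glucose to 2% galactose medium (pH 6.0, -URA), treated with compound, and growth recovery is read at OD600.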
Large screens that a line does not name were inactive. An excerpt weighted towards active compounds, which were near 21% of everything screened. Unless noted, calls come from the whole dose curve; as a rule, active = well fitted curve in the direction sought with a large enough effect; inconclusive = small, poorly fitted or top-dose-only effect, or another doubt; inactive = no such curve, though single readings can be large; an effect the other way counts as inactive or inconclusive.

COCCCNC(=O)/C=C/c1cccc(Cl)c1	CHX counter 21
CC1(C)CCC(C)(C)c2c1ccc(O)c2Cc1c(O)ccc2c1C(C)(C)CCC2(C)C	none (no result: CHX counter, Pf growth 48h, Shiga toxin inh, Giardia FBPA inh, Pf growth 96h)
Cc1ccc2c(c1)c1c3n2CCN(CC(N)=O)C3CCC1 (stereo unspecified)	Pf growth 48h 13µM
COc1cc2cc(CN(Cc3cccnc3)C(=O)NCc3ccccc3)c(=O)[nH]c2cc1OC	Pf growth 48h 9.3µM, Pf growth 96h inconclusive
O=C(NCCc1cnccn1)C1CCC(=O)N(Cc2ccc(Cl)cc2)C1 (stereo unspecified)	none (no result: Giardia FBPA inh)
Cc1nn(C)cc1CNCc1ccc(OCC(O)CN(C)Cc2ccccc2)cc1 (stereo unspecified)	Pf growth 48h inconclusive
COc1ccc(C)cc1-n1c(SCC(=O)Nc2cc(C)on2)nc2sc(C)c(C)c2c1=O	Pf growth 48h 9.3µM
Cc1ccc(NC(=O)c2cc3ccccc3cc2O)cc1	CHX counter 40.4, Pf growth 48h inconclusive, Shiga toxin inh 78.8, Pf growth 96h inconclusive
CCN(CC)S(=O)(=O)c1ccc2oc(C(=O)NC3CC3)c(C)c2c1	Pf growth 96h inconclusive
CC(=O)Nc1ccc(SCC(=O)Nc2ccccc2-c2ccccc2)cc1	none
CC(C)(C)c1ccc(OCC(=O)N2CCN(C=O)CC2)cc1	none
CCC(C)C1/C=C\CCCC(=O)N1Cc1ccc(C)cc1 (stereo unspecified)	none (no result: Pf growth 48h, Pf growth 96h, NS1 function inh)
COc1ccc(N(CC(=O)NCC2CCCO2)S(=O)(=O)c2ccccc2)cc1OC (stereo unspecified)	none
Cc1cccc(C(=O)Nc2ccccc2C(=O)NCc2ccco2)c1	none (no result: Giardia FBPA inh)
CC(C)CC(OC(=O)c1cccs1)C(=O)NCc1ccco1 (stereo unspecified)	Pf growth 48h 13.1µM
NC(=O)C1CCN(Cc2cccc(OCc3ccccc3)c2)CC1	Giardia FBPA inh inconclusive
Cc1ccc2c(c1)c1c3n2CCN(CC(O)CNC(C)C)C3CCC1 (stereo unspecified)	Pf growth 48h inconclusive, Pf growth 96h 13µM
C=CCNc1oc(-c2ccc(OCC)cc2)nc1C#N	CHX counter 15, Pf growth 48h inconclusive, Shiga toxin inh 63
S=C(NCCCN1CCOCC1)N1CCN(c2nc(-c3ccc(Cl)cc3)cs2)CC1	none
CC(C)(C)c1ccc(/C=C/C(=O)Nc2nncs2)cc1	CHX counter 62.6, Shiga toxin inh 55.5
CCCCCCCCOc1ccccc1C(=O)Nc1ccc(C(=O)OCC[N+](C)(CC)CC)cc1	Pf growth 48h 15µM, Pf growth 96h 1.3µM (no result: CHX counter, Shiga toxin inh, Giardia FBPA inh, NS1 function inh)
Nc1ccc2c(c1)OCCOCCOCCOCCOCCO2	Giardia FBPA inh inconclusive, Pf growth 96h 5.9µM (no result: NS1 function inh)
Cc1c(C(=O)N2CCN(c3ccccn3)CC2)oc2c(F)cccc12	Pf growth 48h 10.4µM, Pf growth 96h 2.33µM
CC(SCc1ccccc1)C(=O)Nc1ccccc1 (stereo unspecified)	Pf growth 48h inconclusive, Pf growth 96h inconclusive
COc1ccc(CC(=O)Nc2c3c(nn2-c2cccc(C)c2C)CS(=O)C3)cc1 (stereo unspecified)	Pf growth 96h inconclusive
Cc1ccc(S(=O)(=O)N(C)C)cc1NC(=O)COC(=O)/C=C/c1cnc2ccccc2n1	none (no result: NS1 function inh)
CCOc1ccc(N=Nc2c(N)[nH][nH]c2=O)cc1	CHX counter 78, Shiga toxin inh 68
CC(C)C(=O)Nc1ccc(NC(=O)c2ccco2)cn1	CHX counter 23.0, Pf growth 96h inconclusive
COCCNC(=O)CN(CCc1ccccc1)S(=O)(=O)c1ccc(Br)cc1	none (no result: Shiga toxin inh)
c1ccc(CCc2cccnc2)nc1	none (no result: CHX counter, Pf growth 48h, Shiga toxin inh, Giardia FBPA inh, Pf growth 96h)
CN1CCN(c2c(F)cc3c(=O)c(C(=O)O)cn4c3c2SCC4)CC1	Pf growth 48h inconclusive, Pf growth 96h 5.22µM
CC/C(=N/Nc1ccccc1)c1cnnc(-c2ccccc2)n1	Pf growth 48h 0.131µM, Pf growth 96h 0.104µM
NC(=O)c1c(NC(=O)c2ccccc2)sc2c1CCC2	CHX counter 64, Shiga toxin inh 78
CS(=O)(=O)Cc1ccc(C(=O)NC2CCSc3ccccc32)cc1 (stereo unspecified)	none
CCOc1ccc(/C=C/C(O)=C2/C(=O)N(C)C3(C)CC2c2ccccc2O3)cc1OC (stereo unspecified)	Pf growth 48h 6.6µM (no result: NS1 function inh)
COc1ccccc1C(=O)Nc1ccc(NC(=O)C2CCCCC2)nc1	Pf growth 48h inconclusive
